About 95 (0.2%) of roughly 47,000 compounds were called active. Only a selection was taken, and actives are over-represented in it overall. Values without a mark were called inactive. Cut-off read from the data, not from the text of the source: active = inhibition above about 30%; inactive = the rest.
These compounds were tested against Ubiquitin carboxyl-terminal hydrolase isozyme L1 (Homo sapiens) (UniProt P09936) (assay: inhibitors of human UCHL1 deubiquitinase (AID 1645859)). Details: purified UCHL1, Ub-rhodamine cleavage fluorescence; at 20 µM; hits give high values.
Ubiquitin carboxyl-terminal hydrolase isozyme L1 (Homo sapiens), sequence (P09936 whole entry, looked up): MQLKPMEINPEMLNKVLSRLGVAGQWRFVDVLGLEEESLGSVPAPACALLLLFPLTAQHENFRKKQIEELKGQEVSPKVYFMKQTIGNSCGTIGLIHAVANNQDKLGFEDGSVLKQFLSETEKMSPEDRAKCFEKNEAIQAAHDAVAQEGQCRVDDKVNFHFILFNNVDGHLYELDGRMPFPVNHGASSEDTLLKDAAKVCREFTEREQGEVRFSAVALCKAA

Row | SMILES | inhibition
1 | O=C1NC(=O)N2Cc3ccccc3CN(C(=O)c3ccc(Cl)cc3)CC12 (centres undefined) | 0.947%
2 | Cc1nn(-c2ccc(Cl)cc2)c2c1C(c1cccc(Br)c1)N1C(=N2)N(C)c2c1c(=O)n(C)c(=O)n2C (centres undefined) | -0.542%
3 | N#Cc1cnc2ccccc2c1N1CCC(C(=O)N2CCCCC2)CC1 | -2%
4 | O=C(Cn1cnc(S(=O)(=O)N2CCc3ccccc32)c1)Nc1ccc2c(c1)OCO2 | -7.24%
5 | Cc1ccc(CS(=O)(=O)c2cn(CC(=O)NCc3cccnc3)c3ccccc23)cc1 | 1.32%
6 | CC(C)c1cc(N2CCCCC2)nc(-c2ccccn2)n1 | -3.77%
7 | O=C1OCC2=C1C(c1ccccc1)CC(=O)N2c1cccc(F)c1 (centres undefined) | -0.0471%
8 | Cc1cc(C)n2nc(C(=O)N3CCCC(c4[nH]ncc4C)C3)cc2n1 (centres undefined) | -2.57%
9 | COc1ccc(C(Nc2ccc(S(=O)(=O)NCC3CCCO3)cc2)C(=O)NCC2CCCO2)cc1 (centres undefined) | 1.49%
10 | CS(=O)(=O)N1CCn2c(nnc2-c2cncc(Br)c2)C1 | 1.7%
11 | Cc1nc(N2CCOCC2)ncc1-c1cc(=O)[nH]c(N2CCC(Cc3ccccc3)CC2)n1 | 5.31%
12 | C/C=C(\C)C(=O)O[C@@H]1C[C@@]2(C)CC[C@H](C(C)C)[C@@]2(O)CC[C@@]1(C)O | -2.54%
13 | CCOC(=O)C(Cc1ccccc1)NC(=O)CCC(=O)c1ccc(OC)cc1 (centres undefined) | 1.4%
14 | O=C(CCc1nnc2ccc(N3CCCCC3)nn12)NCC1CCCO1 (centres undefined) | -1.95%
15 | O=C(C1=Cc2ccccc2OC1)N1CCN(c2ccccc2)CC1 | 0.226%
16 | O=C(C1CCC1)N1CCN2C(=O)c3ccccc3[C@H]2C1 | -4.57%
17 | Cc1nc2c(c(=O)[nH]1)C(c1ccc(OCc3ccccc3F)cc1)CC(=O)N2 (centres undefined) | -1.23%
18 | Cc1ccc(C)c(CSC2=NCCN2C(=O)c2ccco2)c1 | -0.972%
19 | CCc1nnc2ccc(C(=O)N3CCN(c4ccccn4)CC3)cn12 | 1.5%
20 | CC(CC(=O)N1CCc2ccccc2C1)S(=O)(=O)c1ccc2c(c1)NC(=O)CCS2 (centres undefined) | -1.85%
21 | Cc1oc(C2CCN(C(=O)NC3CCCC3)CC2)nc1C(=O)N(C)C | 1.1%

Row | SMILES | inhibition
22 | CN(C)S(=O)(=O)N1C[C@H](OCc2ccccn2)[C@H]2OCCC[C@H]21 | -1.03%
23 | Cc1nnc2ccc(-c3ccc(NC(=O)c4ccc(Br)o4)cc3)nn12 | 7.55%
24 | Cc1nc2ccccc2n(CC(=O)NCc2ccc(OC(C)C)cc2)c1=O | -4.18%
25 | Cc1ccccc1CN1C(=O)N(c2cccc(F)c2)c2ncccc2S1(=O)=O | 3.52%
26 | CNC(=O)C1(C)CN(C(=O)c2ccc3ncccc3c2)CCO1 (centres undefined) | -0.883%
27 | COc1ccc(-n2ncc3c2NC(=O)CC32C(=O)N(CC(C)C)c3ccc(F)cc32)cc1 (centres undefined) | 3.31%
28 | COc1ccc(C(NC(=O)CN(C)Cc2ccc3c(c2)OCO3)c2ccccc2)cc1 (centres undefined) | 6.51%
29 | COc1ccc(NC(=O)c2cccn3c(-c4ccc(F)cc4)nnc23)c(OC)c1 | -7.15%
30 | Cc1cc(F)ccc1NC(=O)c1cc(C2CC2)n2nccc2n1 | 1.97%
31 | O=C(NCCN1CCOCC1)C1CCN(c2ccc(N3CCCCC3)nn2)CC1 | -0.229%
32 | Cc1ccc(CNc2nc3nc(CN4CCc5ccccc5C4)cc(=O)n3[nH]2)cc1 | -0.288%
33 | O=C(O)c1ccccc1-c1ccccc1C(=O)Nc1ccccc1O | 1.93%
34 | CCc1cccc(NS(=O)(=O)c2ccc3c(c2)C(C)(C)C(=O)N3)c1 | 4.05%
35 | CCn1nccc1-c1cccc(-c2noc(-c3ccccn3)n2)c1 | 3.84%
36 | Cc1ccc(C(=O)N2CCN3Cc4ccccc4N(C)CC3C2)cc1 (centres undefined) | -155%
37 | O=C1CC2(C(=O)Nc3ccccc32)c2cnn(-c3ccccc3Cl)c2N1 (centres undefined) | -0.024%
38 | COc1ccc(C(=O)N2CCCC(c3ccnc(=O)[nH]3)C2)cn1 (centres undefined) | -1.26%
39 | COc1cccc(CNC(=O)CN2C(=O)CCc3cc(Br)ccc32)c1 | 3.25%
40 | O=C1CN(C(=O)c2ccc(Cl)o2)c2ccccc2N1 | -5.13%
41 | Cn1cc(N2CCC3(CCN(C(=O)c4ccc(F)cc4)CC3)C2=O)cn1 | 0.646%
42 | CC1(C)CC(=O)N(CC(=O)N2CCCCC2)c2ccccc2S1(=O)=O | 0.351%

Row | SMILES | inhibition
43 | Cc1cnn(CC2CCCCN2C(=O)Cc2c(C)noc2Cl)c1 (centres undefined) | 0.232%
44 | Cc1nc(N(C)Cc2ccccc2)c2c3c(sc2n1)CCCC3 | -6.54%
45 | Cc1nnc(OCC(=O)Nc2ccc(OC(F)(F)F)cc2)c2ccccc12 | 8.69%
46 | COCC(=O)N1CCN2C[C@H]1C(=O)NC[C@H]1O[C@@H](CC(=O)N[C@H]3C[C@@H](C2=O)N(Cc2ccc(OC(F)(F)F)cc2)C3)[C@H](O)[C@@H]1O | -6.2%
47 | O=C(Cc1ccccc1Cl)Nc1ccc(N2CCOCC2)cc1 | 2.8%
48 | O=C1C(O)=C(c2ccc(O)c(O)c2)C(=O)C(O)=C1c1ccccc1 | 13.7%
49 | COc1cccc(C2NC(=O)c3c(sc4c3CCC(C)C4)N2)c1O (centres undefined) | -0.199%
50 | Cc1c(-c2nn3c(-c4ccco4)nnc3s2)cccc1[N+](=O)[O-] | 61.3% (active)
51 | COc1cc(Cl)c(NC(=O)c2cc(-c3ccccn3)n[nH]2)c(OC)c1 | 8.97%
52 | Cc1ccc(CN2C[C@H]3C[C@H](C(=O)NC(C)C)[C@@H](C2)O3)o1 | 2.08%
53 | COc1ccc(OC)c(NC(=O)[C@H]2C[C@H](C)N[C@]23C(=O)Nc2c(Cl)cc(C)cc23)c1 | -6.13%
54 | O=C(c1cc2occc2c(Nc2ccc(F)cc2)n1)N1CCN(C(=O)c2ccco2)CC1 | 3.68%
55 | CC(=O)c1cccc(NC(=O)CCN(c2cc(C)cc(C)c2)S(=O)(=O)c2ccc(Cl)cc2)c1 | 5.56%
56 | N#Cc1ccc(Oc2nc(-c3ccccc3)nnc2-c2ccccc2)cc1 | -0.193%
57 | COCC(=O)N1CCC(n2c(-c3ccccc3OC)nc3ccccc32)CC1 | -2.92%
58 | O=C(NCc1ccc(F)cc1F)c1csc(C(=O)NC2CC2)n1 | -3.4%
59 | O=c1c2ccccc2c(-c2nc(-c3ccncc3)no2)cn1-c1ccc(F)cc1 | 3.33%
60 | CC(C)(C)CN1CC[C@H](c2nnc(-c3cccnc3)o2)C1 | -3.12%
61 | c1coc(CNc2nc(Nc3cccc4ccccc34)nc3ccccc23)c1 | 5.02%
62 | CC(=O)OC(C)[C@]12C=C(C)[C@H]3[C@H](C)[C@@H](O[C@H]4CC[C@@H](O)[C@@H](C)O4)C4=CC(=O)C=C(N1C(=O)[C@@](C)(O)C2=O)[C@]43O (some centres undefined) | -4.12%
63 | COc1ccc(NC(=O)C2=C(C)Nc3ncnn3C2c2cccc(OCc3ccc(F)cc3)c2)c(OC)c1 (centres undefined) | 4.6%

Row | SMILES | inhibition
64 | Cc1nnc(-c2c(C)[nH]c(C)c2S(=O)(=O)NCc2ccccc2)o1 | -1.69%
65 | Cn1cc2nc(SCC(=O)NCc3ccc(Cl)cc3)n(CC3CC3)c(=O)c2n1 | -3.8%
66 | O=C(C1CCCN(S(=O)(=O)c2ccccc2)C1)N1CCN(CCc2ccccn2)CC1 (centres undefined) | -1.48%
67 | Cc1nccn1-c1cccc(C2CCCN(c3ncccn3)C2)n1 (centres undefined) | -0.888%
68 | COc1ccc(N2C(=O)c3ccccc3NC2c2ccc(OCC(N)=O)cc2)cc1 (centres undefined) | 3.76%
69 | COCCC(=O)N1CCC2(C/C=C/Cc3ccccc3OCC(=O)NCCNC2=O)CC1 | 3.12%
70 | COc1ccc(NC(=O)c2cnc(N3CCCC3)nc2C)cc1OC | 2.41%
71 | Cc1ccc(-n2cc(-c3noc(C(=O)Nc4ccc(F)cc4C)n3)nn2)cc1 | 38.3% (active)
72 | Cc1cc(C)c(NC(=O)CCN2C(=O)c3cccnc3Sc3ccccc32)c(C)c1 | -0.793%
73 | Cc1cc(N(C)C)nc(N2CCN(S(=O)(=O)c3ccc(-c4ccccc4)cc3)CC2)n1 | 1.74%
74 | Cc1cc(OCc2ccc(Cl)cc2Cl)cc2c1C(=O)CC(C)(C)O2 | 3.56%
75 | COc1ccc(C)cc1NC(=O)c1coc(NC(=O)c2ccco2)n1 | -2.46%
76 | O=C(Cn1c(=O)n(Cc2cccs2)c(=O)c2cc(Cl)ccc21)NCC1CCCO1 (centres undefined) | 0.727%
77 | Cc1ncc(-c2ccncc2)c(C2CCN(C(=O)c3cnccn3)CC2)n1 | 0.226%
78 | CC(C)Cc1cc(-c2nn3c(-c4ccccc4Cl)nnc3s2)n[nH]1 | 5.44%
79 | CNCC(=O)N1CCCC(c2nc(C)cc(Nc3cccc(C)n3)n2)C1 (centres undefined) | 0.00326%
80 | Fc1ccccc1Cn1c(COc2ccccc2)nc2ccccc21 | 8.93%
81 | COCC(=O)N1CCCC2(COCCN(CCN(C)C)C2)C1 (centres undefined) | 0.844%
82 | O=C(CN1C(=O)C2CCCC2=Nc2ccccc21)Nc1ccc(F)cc1F (centres undefined) | 2.04%
83 | COc1ccccc1C(=O)NCC(c1ccc2c(c1)CCCN2C)N1CCCC1 (centres undefined) | -73.4%
84 | O=C(c1noc2ccc(S(=O)(=O)N3CCCC3)cc12)N1CCCC1 | 0.984%
